Holding throughout (conditions): mRNA level, 48 h; actives raise or lower the signal
Read-out in assay [1]: Apolipoprotein A-V (APOA5) gene, APOA5 (gene 116519)
As to the kind of experiment: LTEA_HepaRG_APOA5: Life Technologies and Expression Analysis (LTEA) Assay for Apolipoprotein A-V (APOA5) gene using HepaRG (AID 2283474). The gist of the method: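 Concentration-response of APOA5 expression in HepaRG: eight half-log doses to 100 uM, 48 h, qRT-PCR normalized to ACTB/GAPDH/POLR2A, bidirectional fitting with 0.5% DMSO as baseline.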

Read-out in assay [2]: Apoptosis regulator Bcl-2 (Homo sapiens) (UniProt P10415)
The experiment in a line: LTEA_HepaRG_BCL2: Life Technologies and Expression Analysis (LTEA) Assay for Bcl-2 gene using HepaRG (AID 2283475). The gist of the method:
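Differentiated HepaRG cells in serum-free induction medium were exposed for 48 h to eight half-log concentrations up to 100 uM in 0.5% DMSO, in duplicate. BCL2 mRNA was quantified by TaqMan qRT-PCR normalised to ACTB, GAPDH and POLR2A, with bidirectional fitting versus DMSO.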

Read-out in assay [3]: Bcl-2 (BID) gene, BID (gene 637)
As to the kind of experiment: LTEA_HepaRG_BID: Life Technologies and Expression Analysis (LTEA) Assay for Bcl-2 (BID) gene using HepaRG (AID 2283476). The gist of the method: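 Differentiated HepaRG cells in serum-free induction medium were exposed in duplicate for 48 h to eight half-log concentrations up to 100 uM in 0.5% DMSO. BID mRNA was quantified by qRT-PCR, normalized to ACTB, GAPDH and POLR2A.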

Read-out in the next assay: Caspase-3 (Homo sapiens) (UniProt P42574)
The experiment in a line: LTEA_HepaRG_CASP3: Life Technologies and Expression Analysis (LTEA) Assay for cysteine-aspartic acid protease (CASP3) using HepaRG (AID 2283477). The method in brief:
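Transcript-level assay: CASP3 mRNA in human HepaRG after 48 h treatment, eight half-log concentrations from 100 uM in 0.5% DMSO, quantified by qRT-PCR.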

Read-out in assay [4]: Cytochrome P450 (CYP24A1), CYP24A1 (gene 1591)
As to the kind of experiment: LTEA_HepaRG_CYP24A1: Life Technologies and Expression Analysis (LTEA) Assay for Cytochrome P450 (CYP24A1) using HepaRG (AID 2283478). The gist of the method: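 Gene expression of CYP24A1 by TaqMan qRT-PCR in HepaRG after 48 h treatment, highest concentration 100 uM; activity fitted in both directions relative to DMSO vehicle.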

Read-out in assay [5]: Cytochrome P450 (CYP1A2), CYP1A2 (gene 1544)
As to the kind of experiment: LTEA_HepaRG_CYP1A2: Life Technologies and Expression Analysis (LTEA) Assay for Cytochrome P450 (CYP1A2) using HepaRG (AID 2283479). The gist of the method:
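In duplicate wells, HepaRG cultures maintained in 0.5% DMSO were treated 48 h across an 8-point, half-log series topping at 100 uM; phenobarbital (1 mM) served as induction control. Expression was read by qRT-PCR.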

Read-out in assay [6]: cysteine-aspartic acid protease (CASP8), CASP8 (gene 841)
As to the kind of experiment: LTEA_HepaRG_CASP8: Life Technologies and Expression Analysis (LTEA) Assay for cysteine-aspartic acid protease (CASP8) using HepaRG (AID 2283480). The gist of the method:
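HepaRG, 48 h exposure, duplicate wells; 8 conc, half-log from 100 uM, 0.5% DMSO. Serum-free induction medium. CASP8 mRNA by TaqMan qRT-PCR, norm. ACTB/GAPDH/POLR2A; gain/loss fitted vs DMSO.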

Read-out in assay [7]: Cytochrome P450 (CYP2B6), CYP2B6 (gene 1555)
As to the kind of experiment: LTEA_HepaRG_CYP2B6: Life Technologies and Expression Analysis (LTEA) Assay for Cytochrome P450 (CYP2B6) using HepaRG (AID 2283481). The method in brief:
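Human HepaRG, 48 h dosing, 0.5% DMSO vehicle, top dose 100 uM. CYP2B6 transcript by qRT-PCR, housekeeping-normalized, bidirectional curve fit.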

Read-out in assay [8]: Cytochrome P450 2C19 (Homo sapiens) (UniProt P33261)
The experiment in a line: LTEA_HepaRG_CYP2C19: Life Technologies and Expression Analysis (LTEA) Assay for CYP2C19 using HepaRG (AID 2283482). The gist of the method:
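Endpoint: CYP2C19 mRNA change, bidirectional fit vs 0.5% DMSO. Cells: HepaRG, 48 h exposure, eight-point series topping at 100 uM. Quantitation: qRT-PCR normalized to ACTB, GAPDH, POLR2A.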

Read-out in the next assay: CYP2C8 (gene 1558)
The experiment in a line: LTEA_HepaRG_CYP2C8: Life Technologies and Expression Analysis (LTEA) Assay for CYP2C8 using HepaRG (AID 2283483). The gist of the method:
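CYP2C8 mRNA induction or loss, by qRT-PCR normalized to ACTB/GAPDH/POLR2A, is read in HepaRG cells after 48 h treatment. Concentrations run from 100 uM down in half-log dilutions, with 0.5% DMSO as vehicle and baseline.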

Read-out in the next assay: CYP2C9 (gene 1559)
As to the kind of experiment: LTEA_HepaRG_CYP2C9: Life Technologies and Expression Analysis (LTEA) Assay for CYP2C9 using HepaRG (AID 2283484). The gist of the method: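 Cells plated 48 h, switched to serum-free induction medium, then treated in duplicate for 48 h at eight concentrations (max 100 uM, 0.5% DMSO). RNA then analysed by qRT-PCR for CYP2C9; curves fitted in both directions relative to DMSO.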

Read-out in another assay: CYP2E1 (gene 1571)
The experiment in a line: LTEA_HepaRG_CYP2E1: Life Technologies and Expression Analysis (LTEA) Assay for CYP2E1 using HepaRG (AID 2283485). The method in brief: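 HepaRG cells in serum-free induction medium exposed 48 h to test chemicals, 8 half-log concentrations up to 100 uM in 0.5% DMSO, duplicate. CYP2E1 mRNA by qRT-PCR, normalized to ACTB, GAPDH, POLR2A; bidirectional fit versus DMSO.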

Read-out in another assay: CYP4A11 (gene 1579)
As to the kind of experiment: LTEA_HepaRG_CYP4A11: Life Technologies and Expression Analysis (LTEA) Assay for CYP4A11 using HepaRG (AID 2283486). The gist of the method: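 Human hepatic HepaRG cultures receive duplicate 48 h exposures across a concentration-response series topping at 100 uM. Expression changes in CYP4A11 are measured by qRT-PCR relative to DMSO controls.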

Read-out in assay [9]: Cytochrome P450 3A4 (Homo sapiens) (UniProt P08684)
As to the kind of experiment: LTEA_HepaRG_CYP3A4: Life Technologies and Expression Analysis (LTEA) Assay for CYP3A4 using HepaRG (AID 2283487). The method in brief: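 Differentiated HepaRG cells, plated 48 h, then dosed 48 h in serum-free induction medium with 0.5% DMSO, 8 half-log concentrations up to 100 uM, duplicate. CYP3A4 mRNA by qRT-PCR, normalized to ACTB/GAPDH/POLR2A; bidirectional fit versus DMSO.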

Read-out in assay [10]: DNA damage-inducible transcript 3 (DDIT3), DDIT3 (gene 1649)
As to the kind of experiment: LTEA_HepaRG_DDIT3: Life Technologies and Expression Analysis (LTEA) Assay for DNA damage-inducible transcript 3 (DDIT3) using HepaRG (AID 2283488). The gist of the method:
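Differentiated human HepaRG cells in serum-free induction medium were exposed in duplicate for 48 h to 8 concentrations (top 100 uM, half-log steps, 0.5% DMSO). DDIT3 mRNA measured by TaqMan qRT-PCR, normalized to ACTB/GAPDH/POLR2A; bidirectional fit versus DMSO.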

Read-out in assay [11]: Pro-epidermal growth factor (Homo sapiens) (UniProt P01133)
The experiment in a line: LTEA_HepaRG_EGF: Life Technologies and Expression Analysis (LTEA) Assay for Epidermal growth factor (EGF) using HepaRG (AID 2283489). The gist of the method: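 Concentration-response mRNA assay: HepaRG cells dosed 48 h (max 100 uM, 0.5% DMSO), EGF measured by qRT-PCR and normalized to ACTB/GAPDH/POLR2A.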

Read-out in assay [12]: Early growth response protein 1 (EGR1) transcription factor, EGR1 (gene 1958)
As to the kind of experiment: LTEA_HepaRG_EGR1: Life Technologies and Expression Analysis (LTEA) Assay for Early growth response protein 1 (EGR1) transcription factor using HepaRG (AID 2283490). The method in brief: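 Read-out is EGR1 mRNA level by qRT-PCR, normalized to three housekeeping genes and analysed for gain or loss of signal against 0.5% DMSO. Source cells: human HepaRG, treated 48 h at up to 100 uM in half-log dilutions.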

Read-out in assay [13]: Ezrin (EZR), EZR (gene 7430)
As to the kind of experiment: LTEA_HepaRG_EZR: Life Technologies and Expression Analysis (LTEA) Assay for Ezrin (EZR) using HepaRG (AID 2283491). The method in brief: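 EZR transcript levels came from Fluidigm qRT-PCR and were normalized to three housekeeping genes after 48 h chemical exposure of HepaRG cells. Dosing used an 8-point half-log series with a 100 uM top concentration in 0.5% DMSO, tested in duplicate; both directions were fitted versus vehicle.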

Read-out in assay [14]: Cytochrome P450 3A7 (Homo sapiens) (UniProt P24462)
The experiment in a line: LTEA_HepaRG_CYP3A7: Life Technologies and Expression Analysis (LTEA) Assay for CYP3A7 using HepaRG (AID 2283492). The gist of the method: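 qRT-PCR of CYP3A7 in HepaRG lysates after 48 h treatment; concentration-response (8 points, max 100 uM) analysed bidirectionally relative to 0.5% DMSO controls.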

Calls of active or inactive are those of the source. How the source made its calls: active means hit-call score of the fitted dose curve at least 0.9, where 1 is the maximum; inactive means score below 0.9.

Chain of Caspase-3 (Homo sapiens) (P42574 whole entry, looked up): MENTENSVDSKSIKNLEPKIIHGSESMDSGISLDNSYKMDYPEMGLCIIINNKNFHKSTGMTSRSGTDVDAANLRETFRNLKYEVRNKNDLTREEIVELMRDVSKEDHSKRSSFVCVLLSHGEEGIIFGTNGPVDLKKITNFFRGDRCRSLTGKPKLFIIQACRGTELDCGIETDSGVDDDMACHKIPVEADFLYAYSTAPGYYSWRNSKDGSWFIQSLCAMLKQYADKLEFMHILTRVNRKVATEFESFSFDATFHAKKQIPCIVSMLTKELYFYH
Chain of Cytochrome P450 3A7 (Homo sapiens) (P24462 whole entry, looked up): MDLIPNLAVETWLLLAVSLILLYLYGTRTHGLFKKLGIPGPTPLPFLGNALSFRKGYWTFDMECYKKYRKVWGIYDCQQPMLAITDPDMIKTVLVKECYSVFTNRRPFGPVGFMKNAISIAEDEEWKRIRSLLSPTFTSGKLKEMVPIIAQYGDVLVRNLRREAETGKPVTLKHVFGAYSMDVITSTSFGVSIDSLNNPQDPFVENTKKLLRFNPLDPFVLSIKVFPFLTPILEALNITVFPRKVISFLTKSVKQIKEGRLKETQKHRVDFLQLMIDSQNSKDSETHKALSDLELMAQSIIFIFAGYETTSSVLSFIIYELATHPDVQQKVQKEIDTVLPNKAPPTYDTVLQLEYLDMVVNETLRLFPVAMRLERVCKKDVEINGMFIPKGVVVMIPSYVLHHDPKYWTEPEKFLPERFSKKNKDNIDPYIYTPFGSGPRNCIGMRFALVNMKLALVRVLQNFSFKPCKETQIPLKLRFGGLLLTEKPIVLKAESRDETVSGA
Chain of Cytochrome P450 2C19 (Homo sapiens) (P33261 whole entry, looked up): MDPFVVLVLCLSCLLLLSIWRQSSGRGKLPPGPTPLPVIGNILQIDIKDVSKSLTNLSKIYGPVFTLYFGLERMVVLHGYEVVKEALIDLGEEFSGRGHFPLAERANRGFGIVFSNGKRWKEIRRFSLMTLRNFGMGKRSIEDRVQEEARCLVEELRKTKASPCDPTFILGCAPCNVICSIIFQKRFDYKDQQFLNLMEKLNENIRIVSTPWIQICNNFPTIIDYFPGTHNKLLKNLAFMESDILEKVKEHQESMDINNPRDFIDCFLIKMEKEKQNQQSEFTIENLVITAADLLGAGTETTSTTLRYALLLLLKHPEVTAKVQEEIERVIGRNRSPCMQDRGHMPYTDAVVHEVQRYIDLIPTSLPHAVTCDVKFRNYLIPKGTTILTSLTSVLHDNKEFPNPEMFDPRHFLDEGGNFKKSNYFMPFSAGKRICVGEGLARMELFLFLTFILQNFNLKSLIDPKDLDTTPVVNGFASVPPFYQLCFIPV
Chain of Cytochrome P450 3A4 (Homo sapiens) (P08684 whole entry, looked up): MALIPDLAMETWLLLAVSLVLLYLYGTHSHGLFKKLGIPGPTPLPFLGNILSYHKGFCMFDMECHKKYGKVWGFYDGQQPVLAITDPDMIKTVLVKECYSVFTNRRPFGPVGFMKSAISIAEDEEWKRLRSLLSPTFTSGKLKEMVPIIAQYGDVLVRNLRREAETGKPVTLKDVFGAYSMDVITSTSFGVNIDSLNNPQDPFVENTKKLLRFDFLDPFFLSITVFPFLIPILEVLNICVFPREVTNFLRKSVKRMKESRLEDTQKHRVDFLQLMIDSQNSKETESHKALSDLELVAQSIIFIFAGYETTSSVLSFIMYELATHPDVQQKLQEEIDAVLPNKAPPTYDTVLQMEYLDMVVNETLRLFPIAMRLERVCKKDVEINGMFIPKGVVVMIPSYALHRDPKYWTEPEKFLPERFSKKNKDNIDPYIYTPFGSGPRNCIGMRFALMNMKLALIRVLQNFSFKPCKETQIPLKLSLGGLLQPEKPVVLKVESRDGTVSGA
Chain of Apoptosis regulator Bcl-2 (Homo sapiens) (P10415 whole entry, looked up): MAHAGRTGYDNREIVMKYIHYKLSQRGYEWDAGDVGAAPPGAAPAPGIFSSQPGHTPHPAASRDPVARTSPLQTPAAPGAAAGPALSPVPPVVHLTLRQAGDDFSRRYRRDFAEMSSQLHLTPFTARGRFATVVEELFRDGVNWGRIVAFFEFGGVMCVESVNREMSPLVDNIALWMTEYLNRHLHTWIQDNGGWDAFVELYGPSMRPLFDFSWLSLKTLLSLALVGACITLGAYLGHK

As for `CCCN(C1CCN(C(=O)C2CCNCC2)CC1)[C@@H]1CCc2ccc(OC)cc2C1`, the AC50 (usually the concentration giving half of the maximal activity seen) is 77.4 µM (active) in [1]; 84.3 µM (active) in assay [5]; 87.9 µM (active) in assay [7]; 86.3 µM (active) in assay [8]; 86.5 µM (active) with CYP2C8 (gene 1558); 80.3 µM (active) with CYP2C9 (gene 1559). Further, the AC50 is 67.4 µM (active) with CYP2E1 (gene 1571); 90.7 µM (active) with CYP4A11 (gene 1579); 86.7 µM (active) in assay [9]; 50 µM (active) in [10]; 86.4 µM (active) in assay [14]. For the same compound, the outcome (in assay [2]; in assay [3]; with Caspase-3 (Homo sapiens); in [4]; in [6]; in assay [11]) was inactive. Also, the call in assay [12] and in assay [13] was inactive.
For `CCOC(=O)CC(CC(=O)OCC)(OC(C)=O)C(=O)OCC`, the compound was classed as inactive (in assay [1]; in assay [2]; in [3]; in the assay with Caspase-3 (Homo sapiens); in assay [4]; in assay [6]). Also, the result (in assay [7]; in assay [8]; in the assay with CYP2C8 (gene 1558); with CYP2C9 (gene 1559); in the assay with CYP2E1 (gene 1571); with CYP4A11 (gene 1579)) was inactive. The call in assay [9], in [10], in [11], in assay [12], in assay [13] and in assay [14] was inactive. The concentration at half-maximal activity (AC50) in assay [5] was 20.5 µM (active).
`CC(=O)c1ccc2c(c1)[C@H](NC(=O)c1ccc(F)cc1)[C@@H](O)C(C)(C)O2`: the compound was called inactive (in assay [1]; in assay [2]; in assay [3]; in the assay with Caspase-3 (Homo sapiens); in assay [4]; in assay [5]). Besides, the call (in assay [6]; with CYP2C8 (gene 1558); with CYP2C9 (gene 1559); with CYP2E1 (gene 1571); with CYP4A11 (gene 1579); in assay [10]) was inactive. The compound was classed as inactive in assay [11], in [12] and in assay [13]. Besides, the AC50 in [7] was 68.4 µM (active); in [8] it was 16.3 µM (active); in [9], 18 µM (active); in assay [14] it was 34.2 µM (active).
As to `CCOC(=O)c1ccc(C2CCC(NC[C@H](O)COc3ccc(O)c(NS(C)(=O)=O)c3)CC2)cc1` (stereo not given in full), the outcome (in assay [1]; in assay [3]; with Caspase-3 (Homo sapiens); in assay [4]; in assay [5]; in assay [6]) was inactive. Besides, the outcome (in [7]; in [8]; with CYP2C8 (gene 1558); with CYP2C9 (gene 1559); with CYP2E1 (gene 1571); with CYP4A11 (gene 1579)) was inactive. Further, the outcome in assay [9], in assay [10], in assay [11], in [12], in [13] and in assay [14] was inactive. The AC50 in assay [2] was 2.75 µM (active).
With `O=C1CCCCCN1`, the result (in assay [1]; in assay [2]; in assay [3]; with Caspase-3 (Homo sapiens); in assay [4]; in [5]) was inactive. Besides, the compound was called inactive (in [6]; in [7]; in assay [8]; with CYP2C8 (gene 1558); with CYP2C9 (gene 1559); with CYP2E1 (gene 1571)). Moreover, the result (with CYP4A11 (gene 1579); in assay [9]; in assay [10]; in [11]; in [12]; in assay [13]) was inactive. For the same compound, the call in assay [14] was inactive.
